{
  "source": "PubChem BioAssay (Tox21)",
  "note": "Values joined by “and” are separate entries in the source; they are usually repeats but may differ in a detail not shown here. Equal entries are not always repeated. Results filed as inconclusive are left out. Where a call stands in place of a potency, no number is given. Some structures have more than one record in an assay (separate samples or runs), and their calls can disagree. Active and inactive are the calls of the source. Calls follow the shape of the dose curve; as a rule, active = well fitted cell-killing curve with a large enough effect in the repeat runs; inconclusive = weak or mixed curves, or effect the other way; inactive = no such curve, though single readings can be large or run the other way. Potency is read from the fitted curve at half-maximal effect.",
  "data": [
    {"assay": "qHTS assay to identify small molecule agonists of the estrogen receptor alpha (ER-alpha) signaling pathway in the presence of an antagonist - cell viability counter screen (AID 1259386);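 also: cells exposed to compounds for 22 h at 37 °C before the viability read; nearly all actives have a fitted effect of over 30% in size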", "conditions": "VM7Luc4E2 viability, CellTiter-Fluor fluorescence, 22 h; series mostly up to 92.4 µM; activity change, negative = cytotoxicity: at the top concentration", "description": "National Center for Advancing Translational Sciences [NCATS]\nNIH Chemical Genomics Center [NCGC]\nU.S. Environmental Protection Agency [EPA]\nNational Institutes of Environmental Health Sciences [NIEHS]\nNational Toxicology Program [NTP]\nU.S. Food and Drug Administration [FDA]\nEstrogen receptor (ER), a member of nuclear hormone receptor plays an important role in development, metabolic homeostasis and reproduction. Two subtypes of ER, ER-alpha and ER-beta, have similar expression patterns with some uniqueness in both types. Endocrine disrupting chemicals (EDCs) and their interactions with steroid hormone receptors like ER causes disruption of normal endocrine function. Therefore, it is important to understand the effect of environmental chemicals in ER signaling pathway. For identifying ER agonists, VM7Luc4E2 cell line has been used in the current assay.\nVM7Luc4E2 cell line (provided by Denison MS, University of California) endogenously expresses full-length ER-alpha and is stably transfected with a plasmid containing four estrogen responsive elements (ERE) upstream of a luciferase reporter gene. This current screening for measuring luciferase reporter gene activity using VM7Luc4E2 cells against Tox21 10K library collection is a confirmation study on agonist mode screening in presence of ER-antagonist (ICI-182,780) at 10.0nM final concentration. The cytotoxicity of the compounds was tested in parallel by measuring the cell viability using CellTiter-Fluor assay system (Promega, Madison, WI) in the same wells.\nTox21 Assay Protocol Summary:\nVM7Luc4E2 cells were cultured in phenol red free assay medium containing 10% charcoal stripped FBS for 5 days prior to the assay. The cells were dispensed at 4,000 cells in 4uL of assay medium per well into white wall/solid-bottom 1536-well plates (Corning Life Sciences, Corning, NY) using a Multidrop Combi (Thermo Fisher Scientific Inc., Waltham, MA) dispenser. After the assay plates were incubated at 37C and 5% CO2 for 24hr, 1uL of 10.0nM (final concentration) ICI-182,780 or assay buffer was added using two separate tips of Flying Reagent Dispenser (FRD, Aurora Discovery, San Diego, CA). Then 23nL of compounds dissolved in DMSO at 15 concentrations and positive controls or DMSO only was transferred to the assay plates by a Pintool station (Wako, San Diego, CA). The assay plates were incubated at 37C and 5% CO2 for 22hr. After 21hr incubation at 37C, 1uL/well CellTiter-Fluor reagent (Promega Corporation, Madison, WI) was added to each well using FRD and after 1hr incubation at 37C and 5% CO2, the fluorescence signal was measured on ViewLux plate reader (PerkinElmer, Shelton, CT).", "values": [
      {"smiles": "COc1ccc(C(=O)CC(=O)c2ccc(C(C)(C)C)cc2)cc1", "activity change, negative = cytotoxicity": "7.03% [at 42.5 µM] (inactive)"},
      {"smiles": "C=C(C)C1CC=C(C)CC1", "note": "(stereo not given)", "Potency": "inactive"},
      {"smiles": "CCCCC(CC)COCC1CO1", "note": "(stereo not given)", "Potency": "inactive"},
      {"smiles": "O=C=Nc1ccc(Cc2ccc(N=C=O)cc2)cc1", "Potency": "inactive"},
      {"smiles": "CC(C)OC=O", "Potency": "inactive"},
      {"smiles": "O=[N+]([O-])c1ccc2c(c1)Cc1ccccc1-2", "Potency": "inactive"},
      {"smiles": "Cc1cccc(N(C)C(=S)Oc2ccc3ccccc3c2)c1", "Potency": "inactive"},
      {"smiles": "Cc1cccc(C(=O)O)c1", "Potency": "inactive"},
      {"smiles": "CCC(C)(O)CCCC(C)C", "note": "(stereo not given)", "Potency": "inactive"},
      {"smiles": "Cc1[nH]c(=O)c(C#N)cc1-c1ccncc1", "activity change, negative = cytotoxicity": "1.38% [at 42.5 µM] (inactive)"},
      {"smiles": "O=C(c1ccccc1)c1ccccc1O", "Potency": "inactive"},
      {"smiles": "c1ccncc1", "Potency": "inactive"},
      {"smiles": "COc1cccc2c1C(=O)c1c(O)c3c(c(O)c1C2=O)C[C@@](O)(C(=O)CO)C[C@@H]3O[C@H]1C[C@H](N)[C@H](O)[C@H](C)O1", "Potency": "24.3 µM (active) and 29.8 µM (active)"},
      {"smiles": "CCCCCCCCCCCO", "Potency": "inactive"},
      {"smiles": "Clc1nc(Cl)c(Cl)c(Cl)c1Cl", "Potency": "inactive"},
      {"smiles": "CC1=CCC(C(C)(C)O)CC1", "note": "(stereo not given)", "Potency": "inactive"},
      {"smiles": "Brc1cc(Oc2cc(Br)c(Br)c(Br)c2Br)c(Br)c(Br)c1Br", "Potency": "inactive"},
      {"smiles": "NC=O", "Potency": "inactive"},
      {"smiles": "COC(=O)C1=C(C)NC(C)=C(C(=O)OCCN(C)Cc2ccccc2)C1c1cccc([N+](=O)[O-])c1", "note": "(stereo not given)", "Potency": "54.2 µM (active) and 18.8 µM (active)"},
      {"smiles": "CNCCCC12CCC(c3ccccc31)c1ccccc12", "activity change, negative = cytotoxicity": "1.22% [at 42.5 µM] (inactive)"},
      {"smiles": "Nc1ccc(Nc2ccccc2)cc1", "Potency": "30.6 µM (active) and 19.3 µM (active)"},
      {"smiles": "CCOCCOCCO", "Potency": "inactive"},
      {"smiles": "O=CCc1ccccc1", "Potency": "inactive"},
      {"smiles": "COc1ccc(OC)c(C(O)CNC(=O)CN)c1", "note": "(stereo not given)", "activity change, negative = cytotoxicity": "-11.4% (inactive)"},
      {"smiles": "O=C(Nc1ccc(Cl)cc1)Nc1ccc(Cl)c(Cl)c1", "Potency": "inactive and 33.5 µM (active)"},
      {"smiles": "OC1CCCCCCCCCCC1", "Potency": "inactive"},
      {"smiles": "Cc1ccc2c(n1)Oc1ccc(C(C)C(=O)OCC(=O)N(C)C)cc1C2", "note": "(stereo not given)", "Potency": "inactive"},
      {"smiles": "c1cc(N(CC2CO2)CC2CO2)ccc1OCC1CO1", "note": "(stereo not given)", "Potency": "54.5 µM (active)"},
      {"smiles": "CC(C)CC(C)(O)C#CC(C)(O)CC(C)C", "note": "(stereo not given)", "Potency": "inactive"},
      {"smiles": "C=C(C)C(=O)OCCOC(=O)C(=C)C", "Potency": "inactive"},
      {"smiles": "Cc1c(C(N)=O)cc([N+](=O)[O-])cc1[N+](=O)[O-]", "Potency": "inactive"},
      {"smiles": "O=C(OCc1ccccc1)c1ccccc1O", "Potency": "inactive"},
      {"smiles": "CCCCOCCOCCO", "Potency": "inactive"},
      {"smiles": "CC(C)=CCC/C(C)=C\\CO", "Potency": "inactive"},
      {"smiles": "CCCCNS(=O)(=O)c1ccccc1", "Potency": "inactive"},
      {"smiles": "S=C(NC1CCCCC1)NC1CCCCC1", "activity change, negative = cytotoxicity": "-16.1% (inactive)"},
      {"smiles": "O=C(/C=C/c1ccccc1)OCc1ccccc1", "Potency": "inactive"},
      {"smiles": "CCCc1c(OCCCCc2nn[nH]n2)ccc(C(C)=O)c1O", "Potency": "inactive"},
      {"smiles": "C/C=C/C(=O)O", "Potency": "inactive"},
      {"smiles": "c1cc(-c2ccncc2)ccn1", "Potency": "inactive"}
    ]}
  ]
}
